Assay outcomes from PubChem.
MITF act: MITF TRPM1 promoter activation in melanoma cells | activation, % at 12.5 µM | AID 588334 | 300,000 compounds, 0.75% hits | SK-MEL-5 TRPM1-promoter luciferase, 24 h; % of positive control, neutral wells = 0;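 active = mean activation of at least 80% with every replicate also reaching 80%; inconclusive = mean reaches 80% but some replicate falls short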;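 also: 0% = neutral control wells and 100% = parthenolide positive control wells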
SMARCA2 act: activators of SMARCA2 function. MG213 cells, MMTV-luciferase reporter, dexamethasone, overnight. activation, % at 9.1 µM. 370,000 compounds, 1% hits; in the data active = activation above about 7.8%;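 also: 0% = vehicle wells and 100% = reference activator wells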
FGF22 binding: binders of recombinant human FGF22 by thermal shift | Q9HCT0 | SYPRO orange fluorescence; percent of sucrose octasulfate shift, DMSO zero | activity (Tm shift, normalised), % at 9.99 µM | 340,000 compounds, 1.5% hits | AID 651658;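 active = mean Tm shift, scaled 0 neutral to 100 positive control, at about 1.3% or above, every replicate too, limit read from the data; inconclusive = no clear call, values can overlap the other calls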
Target sequence (Q9HCT0 whole entry, looked up): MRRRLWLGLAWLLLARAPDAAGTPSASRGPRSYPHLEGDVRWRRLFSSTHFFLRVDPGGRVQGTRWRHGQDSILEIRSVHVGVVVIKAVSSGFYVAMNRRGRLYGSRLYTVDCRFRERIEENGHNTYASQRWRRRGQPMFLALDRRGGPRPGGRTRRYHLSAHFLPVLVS
esBAF inh: blocks esBAF chromatin remodeling in mouse ES cells. 350,000 compounds, 2% hits. AID 602393. reporter increase, % at 12.5 µM. Bmi1-luciferase knock-in reporter, 24 h; 100% = twice the neutral-well signal; in the data active = activation above about 40%; inconclusive = no clear call, values can overlap the other calls;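 also: 0% = median of the plate's neutral control wells and 100% = double that signal; a rise in the Bmi1 reporter signal indicates esBAF inhibition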
Wnt act: activates Wnt/beta-catenin signaling in a reporter cell assay | activator, plate reader | activation, % at 9.35 µM | 300,000 compounds, 1.2% hits | AID 743398; in the data active = activation above about 30%, passing the limit was not always enough; inconclusive = no clear call, values can overlap the other calls;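 also: 0% = neutral control wells and 100% = positive control wells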
MLL AF4-AF9 inh: blocks AF4 peptide binding to human AF9. 350,000 compounds, 0.47% hits. inhibition, % at 10 µM. P42568. AlphaScreen, biotin-AF4 peptide binding to FLAG-AF9;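 active = every replicate reaching a set inhibition limit, whatever the replicate mean, cut at about 25% in these data; inconclusive = mean inhibition reaches that limit but some replicates miss it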;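 also: 0% = plate neutral control median and 100% = total signal loss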
Target sequence (P42568 whole entry, looked up): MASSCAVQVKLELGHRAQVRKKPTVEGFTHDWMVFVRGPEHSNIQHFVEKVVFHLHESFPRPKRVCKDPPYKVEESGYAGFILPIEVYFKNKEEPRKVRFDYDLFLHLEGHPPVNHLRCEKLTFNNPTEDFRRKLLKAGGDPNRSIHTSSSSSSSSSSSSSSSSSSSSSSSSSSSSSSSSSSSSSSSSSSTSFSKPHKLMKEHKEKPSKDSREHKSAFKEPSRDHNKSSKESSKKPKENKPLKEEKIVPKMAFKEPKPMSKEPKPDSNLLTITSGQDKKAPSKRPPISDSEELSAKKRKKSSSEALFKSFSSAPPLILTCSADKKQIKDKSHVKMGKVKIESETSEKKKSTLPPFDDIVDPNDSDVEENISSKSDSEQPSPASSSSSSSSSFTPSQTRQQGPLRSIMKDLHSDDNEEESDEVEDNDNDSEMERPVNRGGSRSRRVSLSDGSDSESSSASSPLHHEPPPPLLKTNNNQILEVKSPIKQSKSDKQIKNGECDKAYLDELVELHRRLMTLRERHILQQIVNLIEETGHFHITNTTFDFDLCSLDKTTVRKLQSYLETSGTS
SMARCA2 conf: confirmation of SMARCA2 (BRM) function activators; AID 652260; MG213 cells, MMTV-luciferase with dexamethasone, luminescence, overnight; MG213 cells expressing E1A, Rb sequestered; DMSO wells 0%, reference activator 100%; activation, % at 9.1 µM; 3,500 compounds, 30% hits; shares compounds with SMARCA2 act;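 active = activation above its plate's cutoff, the mean activation of tested wells plus 3 SD, cut at about 7.9% in these data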
VP16 Luc act: activates GAL4-VP16 luciferase, flagging SMARCA2 activator hits | HEK293 GAL4-VP16 pG5luc reporter, luciferase luminescence; scaled: DMSO wells 0%, SAHA wells 100% | activation, % at 9.1 µM | shares compounds with SMARCA2 act | 3,500 compounds, 41% hits;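 active = activation above the solvent-only control well mean plus 3 SD, averaged across control plates, cut at about 5.2% in these data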
An asterisk follows results filed as active; ? = inconclusive; nt = not tested or not shown. Compounds with a hit are over-represented: about 4.3% of the library has one in this group of screens.

SMILES	MITF act	SMARCA2 act	FGF22 binding	esBAF inh	Wnt act	MLL AF4-AF9 inh	SMARCA2 conf	VP16 Luc act
Cn1nc(/C=C/c2ccccc2)ccc1=O	23.0	8.9*	42.7	25.0	12.3	1.1	3.1	4.8
O=[N+]([O-])c1cccc(-c2cn3ccccc3n2)c1	46.1	11.7*	0.1	31.6	67.1*	1.2	10.8*	4.5
O=S(=O)(Nc1nc2ccccc2nc1N1CCc2ccccc2C1)c1ccc(Cl)cc1	5.9	9.0*	nt	nt	41.3*	nt	-2.3	4.4
O=C1CN(Cc2ccc(F)cc2)C[C@H]2[C@H](c3ccc(Br)cc3)[C@H](CO)N12	nt	nt	nt	nt	nt	-13.4	nt	nt
O=C(N/N=C/C(Br)=C\c1ccccc1)c1cccs1	nt	18.2*	-0.2	nt	125.8*	3.1	6.7	11.0*
COC(=O)CSc1nc2ccc(C)cc2[nH]1	-4.9	3.5	nt	-4.7	nt	nt	nt	nt
C[C@@H]1CN([C@H](C)CO)C(=O)Cc2cc(NS(C)(=O)=O)ccc2O[C@@H]1CN(C)S(=O)(=O)c1ccc(Cl)cc1	nt	nt	-0.2	-0.5	nt	-0.5	nt	nt
O=C(N/N=C/c1cn(-c2ccccc2)nc1-c1ccc(F)cc1)c1ccc2c(c1)OCO2	14.0	1.2	nt	nt	nt	nt	nt	nt
COc1ccc(NC(=O)Nc2ccc3c(c2)C(=O)N([C@@H](C)CO)C[C@@H](C)[C@H](CN(C)S(=O)(=O)c2ccc(Cl)cc2)OCCCC[C@@H](C)O3)cc1	nt	nt	-0.1	2.0	nt	4.6	nt	nt
Brc1ccc(-c2noc(CCc3ccccc3)n2)cc1	19.9	1.3	nt	17.8	1.6	nt	nt	nt
CC1CN(S(=O)(=O)c2cccc(C(=O)NN3CCN(C)CC3)c2)CC(C)O1 (stereo not drawn)	14.9	9.1*	nt	-5.2	-0.9	nt	0.6	0.8
CCOc1ccccc1-c1nc(-c2ccc(C)nc2OC)no1	nt	8.8*	nt	69.2*	51.4*	nt	14.7*	8.0*
COc1ccc(-c2cn(CC[C@H]3CC[C@@H](NS(=O)(=O)c4ccccc4C)[C@@H](CO)O3)nn2)cc1	nt	nt	-0.2	16.5	nt	0.8	nt	nt
C[C@H]1CN([C@@H](C)CO)C(=O)CCCn2cc(nn2)CO[C@@H]1CN(C)C(=O)c1ccc(N2CCN(C)CC2)cc1	nt	8.2*	0.1	-2.3	-1.6	-2.0	-1.2	-0.8
COc1ccc(NC(=O)CN2CCc3ccccc3C2)c(OC)c1	nt	1.2	0.0	3.9	1.5	-0.2	nt	nt
CC(=O)NCc1ccc(C(=O)CCl)s1	-34.9	9.0*	-0.1	-2.5	0.1	-4.9	10.1*	8.0*
COc1ccc(S(=O)(=O)Nc2ccc3c(c2)C(=O)N([C@H](C)CO)C[C@@H](C)[C@@H](CN(C)C(=O)Nc2ccccc2)O3)cc1	nt	nt	-0.5	-2.8	nt	-0.8	nt	nt
O=S(=O)(Nc1ccc(Cl)nn1)c1ccccc1	-2.3	-3.9	0.1	nt	-1.2	-1.1	nt	nt
CCOc1ccc(CNC(=O)CN2C(=O)CSc3ccc(S(=O)(=O)N4CCOCC4)cc32)cc1OC	-1.0	8.8*	0.2	-3.4	-1.2	0.2	-5.5	-0.5
CC(C)NC(=O)N(C)C[C@H]1Oc2ccc(NC(=O)C3CC3)cc2C(=O)N([C@@H](C)CO)C[C@H]1C	nt	nt	0.4	-1.4	nt	-3.8	nt	nt
CC(=O)Nc1ccc(N/C(=N\S(=O)(=O)c2ccccc2)c2ccccc2)cc1	0.2	1.9	0.0	2.8	0.3	-1.2	nt	nt
COc1ccc(C(=O)Nc2ccccc2C(=O)N/N=C/c2ccncc2)cc1OC	nt	8.5*	-0.1	nt	25.6	1.8	17.6*	6.0*
O=C(Nc1nc2ccsc2c(=O)s1)c1ccco1	nt	13.5*	-0.2	nt	42.7*	-5.5	10.0*	6.4*
Cc1noc(/C=C/Nc2ccc(F)cc2F)c1[N+](=O)[O-]	46.6	8.0*	0.8	nt	40.1*	3.0	6.6	10.2*
Cc1nn2cc(-c3ccc(Cl)cc3)nc2s1	nt	8.7*	nt	-2.3	71.3*	nt	2.5	10.3*
SMILES	MITF act	SMARCA2 act	FGF22 binding	esBAF inh	Wnt act	MLL AF4-AF9 inh	SMARCA2 conf	VP16 Luc act
COc1ccc(NC(=O)C2CCCN(S(=O)(=O)c3ccc4[nH]c(=O)ccc4c3)C2)cc1OC (stereo not drawn)	-5.4	14.8*	0.0	1.5	-2.4	0.7	-5.5	1.3
c1coc(-c2nnc(-c3ccc4c(c3)OCO4)o2)c1	nt	10.0*	-0.1	nt	16.0	-57.2	8.4*	10.6*
Fc1ccc(-c2cnc(-c3cccs3)o2)cc1	54.0	9.2*	nt	-11.8	33.6*	nt	10.2*	5.4*
O=S(=O)(c1ccccc1)n1c(CN2CCOCC2)nc2ccccc21	nt	-2.7	nt	nt	nt	nt	nt	nt
CN(C)C(=O)CSc1cccc2cccnc12	-46.1	11.6*	nt	-4.7	nt	nt	-12.0	2.3
CN(C)CCNc1cccc2sc3ccc(O)cc3c(=O)c12	nt	15.6*	-0.3	nt	5.4	37.7*	31.5*	8.4*
Cc1cc2nc(/C=C/c3nc4cc(C)c(C)cc4[nH]3)[nH]c2cc1C	5.1	4.9	0.0	5.7	6.6	-4.8	nt	nt
CCC(=O)Nc1ccc2c(c1)OC[C@H](C)N(C(=O)CC1CC1)C[C@@H](C)[C@@H](OC)CN(C)C2=O	nt	nt	-0.2	0.2	nt	-8.0	nt	nt
C[C@H]1CN([C@@H](C)CO)C(=O)Cc2cc(NC(=O)C3CCCCC3)ccc2O[C@@H]1CN(C)S(=O)(=O)c1ccccc1	nt	nt	-0.1	-4.8	nt	-2.8	nt	nt
CN1CCCC1(C)C(=O)Nc1ccc(-n2cccc2)cc1 (stereo not drawn)	nt	8.2*	0.1	23.1	-3.9	8.7	4.4	3.5
CCOC(=O)c1ccc(COC(=O)c2ccc3c(c2)-c2ccccc2C3=O)cc1	11.3	8.9*	nt	3.4	0.3	nt	-4.1	2.2
Cc1ccsc1C(=O)NNC(=O)C1CCCCC1C(=O)O (stereo not drawn)	-6.6	2.1	nt	32.9	nt	nt	nt	nt
C[C@H](CO)N1C[C@H](C)[C@@H](CN(C)S(C)(=O)=O)Oc2c(NC(=O)c3cnccn3)cccc2C1=O	nt	nt	0.0	-5.6	nt	0.2	nt	nt
Cc1ccc(C(=O)N/N=C2\CC3CC=CC23)c(C)c1 (stereo not drawn)	6.6	8.1*	42.5	nt	4.6	-1.8	-3.9	-0.4
O=C(c1ccc2c(=O)n3c(nc2c1)CCCCC3)N1CCCCC1	-3.4	-2.6	0.1	3.3	3.9	-0.4	nt	nt
O=S(=O)(c1cccc(F)c1)N1CC[C@@H]2[C@H](CO)Nc3ccc(-c4cccc(F)c4)cc3[C@@H]21	nt	nt	-0.3	-3.7	nt	nt	nt	nt
CO[C@H](CN(C)S(=O)(=O)c1ccc(C)cc1)[C@H](C)CN(Cc1ccccc1Cl)[C@H](C)CO	nt	nt	-0.1	-4.1	nt	-1.5	nt	nt
